Compounds with a hit are over-represented: about 11% of the library has one in this group of screens.
HPGD block – blocks human HPGD enzyme activity. P15428. purified HPGD, NADH fluorescence kinetic, PGE2 substrate. hit rate 4.3% among 150,000. Potency, µM, without a hit: top-dose activity change, negative = inhibition, most hits filed as inhibitors; further: potency means the concentration at half of the fitted maximal effect
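20 nM HPGD preincubated 15 min at room temperature with compound in 50 mM Tris-HCl pH 8, 0.01% Tween 20. Started with 1 mM NAD+ and 30 uM prostaglandin E2; NADH fluorescence (360/450 nm) read 5 times over 30-s intervals, last minus first.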
ALDH1A1 block – ALDH1A1 (human) enzyme inhibition | Purified ALDH1A1, NADH fluorescence, propionaldehyde substrate | Potency, µM (highest dose often 75.3 µM), for inactives: at the top dose activity, negative = inhibition, usual class: inhibitors | hit rate 7.3% among 220,000;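 further: potency means the concentration at half of the fitted maximal effect; plate controls were no enzyme wells and a reference inhibitor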
Target sequence (P00352 whole entry, looked up): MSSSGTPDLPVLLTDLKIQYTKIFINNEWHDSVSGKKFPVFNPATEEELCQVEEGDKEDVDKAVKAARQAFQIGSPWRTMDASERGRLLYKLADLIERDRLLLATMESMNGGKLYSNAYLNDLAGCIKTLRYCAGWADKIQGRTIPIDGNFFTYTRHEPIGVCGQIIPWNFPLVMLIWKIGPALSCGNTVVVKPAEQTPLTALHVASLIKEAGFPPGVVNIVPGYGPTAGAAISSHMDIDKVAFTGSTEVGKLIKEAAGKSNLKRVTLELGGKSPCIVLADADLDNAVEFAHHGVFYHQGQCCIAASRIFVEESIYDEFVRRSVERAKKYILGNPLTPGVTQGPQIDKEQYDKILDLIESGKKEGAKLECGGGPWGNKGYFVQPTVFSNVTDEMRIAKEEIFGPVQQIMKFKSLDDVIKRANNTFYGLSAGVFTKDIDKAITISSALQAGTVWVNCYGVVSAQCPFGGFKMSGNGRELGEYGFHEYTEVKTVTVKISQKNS
PNC assembly inh – perinucleolar compartment assembly inhibition | PC3M PTB-GFP, PNC prevalence imaging, 16 h; hits give low values | activity change (PNC), negative = inhibition, % at 10 µM | hit rate 3.1% among 140,000 | AID 2417;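 active means readout at or below -70, meaning at least 70% loss of cells showing the perinucleolar compartment, a nuclear body marking cancer cells; inconclusive means readout between -30 and a set limit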;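 further: plate controls were DMSO wells for no effect and camptothecin positive control wells for full effect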
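Read-out is percentage of cells bearing a perinucleolar compartment, from automated 20x imaging of fixed, Hoechst-stained PC3M PTB-GFP cells. Cells were seeded 4 h, then exposed 16 h to compound (23 nl of library stock) in duplicate plates.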
An asterisk follows results filed as active; u = inconclusive; x = not tested or not shown; [ ] = another dose, or the depositor's remark. Unless noted, the call rests on the fitted dose curve; in most records, active means well fitted inhibition curve with a large enough effect (not every such curve was filed as active); inconclusive means small, poorly fitted or top-dose-only effect, or another doubt; inactive means no such curve, though single readings can be large or run the other way. Unless noted, on the % scale 0 is the no-effect control and ±100 the full control effect.

SMILES | HPGD block | ALDH1A1 block | PNC assembly inh
O=C(O)CC1COc2ccccc2N1C(=O)c1ccccc1Cl (configuration not stated) | x | 7% | x
C=CCSC1=C(C#N)C(c2ccccc2Cl)C(C(=O)c2cccs2)C(O)(C(F)(F)F)N1 (configuration not stated) | -9% | 14µM* | -1
CCCCn1nnnc1SCC(=O)Nc1ccc(F)cc1 | -5% | u | 8
c1ccc2[nH]c3cc4ncnc4cc3nc2c1 | -12% | -7% | -81*
Cc1nn(-c2ccccc2)c2c1C(c1ccco1)C(C#N)=C(N)O2 (configuration not stated) | -15% | 1µM* | 9
COc1cc(CNC2CCCC2)cc(Cl)c1OCc1ccc(F)cc1 | 0% | 17% | u
CCn1c(SCC(=O)Nc2ccc(C(C)=O)cc2)nc2nc3c(cc2c1=O)CCCC3 | -14% | 0.89µM* | -5
Cc1cc(NC(=O)CCC(=O)N(c2ccccc2)C(C(=O)NC2CCCC2)c2ccccc2)no1 (configuration not stated) | -6% | 25µM* | -22
Nn1cnnc1N/N=C\c1ccc(-c2ccccc2[N+](=O)[O-])o1 | -22% | 25µM* | u
O=C1C(=O)N(Cc2cccnc2)C(c2ccccn2)/C1=C(/O)c1ccc(Br)cc1 (configuration not stated) | -5% | 7% | -18
NCCc1nc(-c2ccccc2)cs1 | x | -9% | x
O=C(NCCc1ccccn1)c1cc(-c2cccc3ccccc23)nc2ccccc12 | -18% | 1% | 31
COc1cccc(C(=O)CN2CCN(S(=O)(=O)c3cccc([N+](=O)[O-])c3)CC2)c1 | -10% | 18µM* | 2
Cc1ccccc1N=C1SC(CC(=O)Nc2ccc3ccccc3c2)C(=O)N1Cc1ccccn1 (configuration not stated) | -12% | 2% | 28
CN1CCN(CCCCOc2ccccc2C=O)CC1 | x | 22µM* | x
Cc1cc2nn(-c3cccc4ccccc34)nc2cc1N | u | u | 52
CN(CCO)C(=O)c1ccc(-c2nn(C)c(=O)c3ccccc23)cc1 | x | -5% | x
CC1(O)N(CCC(=O)Nc2cccc(F)c2)C(=O)OC12CCCCC2 (configuration not stated) | x | -6% | x
Cc1ccc(CN2CCCC(CO)(Cc3ccccc3C)C2)s1 (configuration not stated) | x | -2% | x
COc1ccc(-c2nnc3ccc(SCC(=O)N4CCOCC4)nn23)cc1 | -10% | -9% | 7
CCN(C(=O)C(C)Cl)c1ccccc1 (configuration not stated) | x | 4% | x
Cc1ccc(NC(=O)C2(c3ccccc3)CCOCC2)c([N+](=O)[O-])c1 | -4% | 6% | 10
Cc1noc(C)c1C(=O)N1CCN(Cc2ccccc2)CC1 | -6% | -2% | -9
CC12CC[C@@H]3c4ccc(OS(=O)(=O)O)cc4CC[C@H]3C1CCC2=O (some centres not stated) | 1% | -9%[20.9 µM] | x
C=CCNC(=O)/C(C#N)=C/c1c(N(Cc2ccccc2)Cc2ccccc2)nc2ccccn2c1=O | -18% | 7.1µM* | 37
SMILES | HPGD block | ALDH1A1 block | PNC assembly inh
CCOc1ccc(NC(=O)CC2Nc3ccccc3NC2=O)cc1 (configuration not stated) | x | -3% | x
Cc1onc(-c2ccccc2Cl)c1C(=O)OCN1C(=O)c2ccccc2C1=O | 11µM* | -1% | 14
O=C(O)/C=C/C(=O)Nc1ccccc1SC(F)(F)C(F)(F)C(F)(F)F | x | -7% | x
CC(=O)c1ccc(NC(=S)NCc2ccco2)cc1 | x | -5% | x
CCn1c(C)c(P(c2ccccc2)c2ccccc2)[n+]2ccccc12 | x | 7% | x
CC(C)Oc1ccc(C(=O)O)cc1 | x | 4% | x
CC1=C(C(=O)Nc2ccc(C)cc2C)C(c2ccc(C)o2)NC(=O)N1 (configuration not stated) | -2% | 10% | u
Cc1sc2nc(SCC(=O)N3CCCCC3)[nH]c(=O)c2c1C | 16µM* | u | -18
O=C(NC(=S)NN1CCCCC1c1cccnc1)c1ccc(Cl)cc1Cl (configuration not stated) | x | -3% | x
CC1CCCN(C(=O)c2ccc3nc[nH]c3c2)C1 (configuration not stated) | 2µM* | u | 38
CC(=O)c1cccc(NS(=O)(=O)c2cccc(C(=O)O)c2)c1 | -9% | -2% | x
N#Cc1ccccc1Sc1ccccc1C(=O)OCC(=O)NC12CC3CC(CC(C3)C1)C2 | 13µM* | -5% | -5
CC1=CC(=O)C(C(C)C)=C/C1=N/OC(=O)c1cccc([N+](=O)[O-])c1 | u | u | 21
CCCNC(=O)N1N=C(c2ccc(N)cc2)c2cc3c(cc2[C@H]1C)OCO3 | -28% | u | x
CC1=NN(c2ccccc2)C(=O)C1(C)[N+](=O)[O-] (configuration not stated) | -12% | 11% | 5
Cc1ccc(S(=O)(=O)Oc2ccccc2/C=C2\SC(=O)NC2=O)cc1 | x | 13µM* | x
O=c1cc(-c2c(F)c(F)c(F)c(F)c2F)oc2ccccc12 | -21% | 16µM* | 30
CCCCCCNC(=O)c1ccc(Br)o1 | u | -8%[120 µM] | 6
Cc1ccsc1C1C2=C(CCCC2=O)Nc2ncnn21 (configuration not stated) | -23% | u | u
CSc1nnc(C)c(=O)n1COC(=O)c1cc(Cl)ccc1[N+](=O)[O-] | x | -12% | x
CCOC(=O)C1C(=O)C=C(/C=C/c2ccc(N(C)C)cc2)CC1c1ccccc1 (configuration not stated) | -4% | 0% | u
CC1(C)c2ssc(=S)c2-c2ccccc2N1C(=O)c1ccco1 | -9% | 0% | 17
Cc1noc(C(F)(F)F)c1C(=O)NNC(=O)c1ccccc1 | x | 4% | x
O=C(COc1c(Cl)cc(Cl)cc1Cl)c1ccc(Cl)cc1 | -14% | -6% | 32
CC1CCc2nn(CC(=O)NC3CCCC(C)C3C)cc2C1 (configuration not stated) | 14µM* | 2% | -26
SMILES | HPGD block | ALDH1A1 block | PNC assembly inh
CCOc1cc(/C=C2/C(=N)N3OC(C)=CC3=NC2=O)ccc1OC(=O)c1ccco1 | x | 10µM* | x
O=C1OC2(CCCC2)OC(=O)C1=Cc1c[nH]c2ccccc12 | x | -16% | x
CCOC(=O)c1cnc(SC2CC(=O)N(c3ccccc3)C2=O)nc1N (configuration not stated) | -1% | u | u
O=C(NCCCn1ccnc1)/C(=C\c1cccnc1)NC(=O)c1ccccc1F | x | 1% | x
COc1cccc(C(CC(=O)NCc2ccco2)NS(=O)(=O)c2ccc(C)cc2)c1OC (configuration not stated) | -9% | 20µM* | -21
COc1cccc(NC(=S)N(CCCN2CCC(C)CC2)Cc2cccs2)c1 | x | -3% | x
CSc1ncccc1C(=O)Nc1ccc(S(=O)(=O)NC2=NCCCCC2)cc1 | x | 8.9µM* | x
O=C(CSc1nnc(Cc2cccs2)n1Cc1ccco1)Nc1ccc(Br)cc1 | u | 20µM* | -14
FC(F)(F)c1cccc(NC(=S)Nc2ccc(Cl)cc2Cl)c1 | -7% | u | 56
O=C(CCN1CCN(CC(=O)Nc2ccccc2F)CC1)Nc1ccccc1F | -1% | u | u
O=C(Nc1nnc(COc2ccc(Cl)cc2)s1)c1ccco1 | x | 3.2µM* | x
O=C(Nc1nccs1)c1cc2sccc2n1Cc1ccc(F)cc1 | u | u | 40
O=C(Nc1ccc(Cc2ccncc2)cc1)c1ccc(S(=O)(=O)N2CCCC2)cc1 | x | 14µM* | x
CC(C)(C)c1cc(C(=O)/C=C/c2ccc(C(=O)O)cc2)cc(C(C)(C)C)c1 | -19% | 6% | x
NC(=O)c1ccc(-n2c(CCC(=O)O)ccc2-c2cccs2)cc1 | x | 3.2µM* | x
Cc1nn(-c2ccccc2)c(C)c1/C=N/NC(=O)c1cccs1 | -5% | -3% | 1
CC(C)NC(=O)N1CC[C@@]2(CCCN(S(C)(=O)=O)C2)C1 | -3% | 5% | x
